{"source": "PubChem BioAssay (EPA / NIEHS)", "note": "More than one record can exist for a structure, and the calls need not agree. Activity calls are given as the source filed them. How the source made its calls: active means hit-call score of the fitted dose curve at least 0.9, where 1 is the maximum; inactive means score below 0.9.", "data": [{"test": "CCTE_Shafer_MEA_dev_per_network_spike_spike_percent: CCTE's Neural Network Formation Assay for Percent of Spikes in a Network Spike, Shafer Lab (AID 2284054)", "protocol": "CCTE_Shafer_MEA_dev assay is conducted using Axion Biosystems 48 well microelectrode array (MEA) plates and Maestro recording system. Each well of the MEA plate contains a grid of 16 microelectrodes embedded in the culture surface. Electrically active cells, such as neurons, can be cultured over the electrodes, and electrical activity in these cells can be recorded extracellularly. The spontaneous firing of neurons is captured from each electrode on a microsecond timescale providing both temporally and spatially precise data. […] The CCTE_Shafer_MEA_dev assay uses primary cultures of rat cortical neurons. Recordings are made on days post-plating 5, 7, 9 and 12. As these cultures mature over time, neural networks develop functional activity and form cohesive networks in which electrical activity can be highly coordinated. CCTE_Shafer_MEA_dev_per_network_spike_spike_percent is 1 of 19 assay components of the CCTE_Shafer_MEA_dev assay. It measures the percent of spikes (action potential firings) in a network spike (temporally-clustered group of spikes across multiple electrodes) as the number of spikes that occur within a 0.05 s time window at the peak of a network spike divided by the total number of spikes during a recording in a microelectrode array (MEA) using Axion Biosystems Maestro 768 channel amplifier with the AxIS adaptive spike detector. To collapse across multiple recordings made on days post-plating 5, 7, 9 and 12, the trapezoidal area-under-the-curve of the component is calculated.Data from the assay component CCTE_Shafer_MEA_dev_per_network_spike_spike_percent was analyzed into 1 assay endpoint. This assay endpoint, CCTE_Shafer_MEA_dev_per_network_spike_spike_percent, was analyzed in the negative analysis fitting direction relative to DMSO as the negative control and baseline of activity. Using a type of functional reporter, gain or loss-of-signal activity can be used to understand electrical activity.\nOn the day prior to culture, each well was coated thoroughly with 150 uL of 0.05% polyethyleneimine (PEI, Sigma Cat P3143) in 50 mM HEPES (Sigma Cat H7523) at a pH of 8. The plate was incubated at 37C for one hour. PEI was rinsed out with 500 uL of sterile water three times. Plates were stored at 4C until the day of culture. This culture was plated at a seeding density of 1.5 x 10^5 cells/well on a 48-well MEA plate, prepared as described above. Cells were administered via a 25 uL media/laminin ([…]; Sigma Cat L2020-1MG) drop directly onto the microelectrode array, as adding the cells with the laminin results in better attachment than pre-coating with laminin. After 2 hours, an additional 475 uL of cortical media was added and the cells returned to the incubator. Exposure starts at day 0 of plating and is continued over twelve days of network development until the experiment is terminated. Cells are fed with fresh medium on DIV 5 and 9, following the recordings on those days. The entire volume of media in the well is exchanged and any vehicle or compound treatment is renewed. Complete details are found in OP-NHEERL/ISTD/SBB/TJS/2015-03-r0 (available on request, email shafer.tim@epa.gov). Measurement of the electrical activity is non-invasive, and recordings can be made from the same plate over multiple different days of the culture. In cortical neurons, this allows for the measurement of extracellular action potentials over the period during which networks form in the MEA plate.", "values": [{"smiles": "O=C(OC(=O)C(F)(F)C(F)(F)F)C(F)(F)C(F)(F)F", "outcome": "inactive"}, {"smiles": "OCC(F)(F)C(F)(F)C(F)(F)C(F)(F)C(F)(F)C(F)(F)C(F)(F)C(F)(F)C(F)(F)C(F)(F)C(F)(F)F", "AC50": "9.08 µM (active)", "outcome": "inactive"}, {"smiles": "CN(C)CCOC(c1ccccc1)c1ccccc1", "AC50": "14 µM (active)"}, {"smiles": "CC(C)c1c(C(=O)Nc2ccccc2)c(-c2ccccc2)c(-c2ccc(F)cc2)n1CC[C@@H](O)C[C@@H](O)CC(=O)O", "AC50": "0.00821 µM (active)"}, {"smiles": "CC(=O)Nc1ccc(O)cc1", "outcome": "inactive"}, {"smiles": "O=C(CC(=O)C(F)(F)C(F)(F)C(F)(F)F)c1cccs1", "AC50": "3.48 µM (active)"}, {"smiles": "COC(=O)C(F)(F)C(F)(F)C(F)(F)C(F)(F)C(F)(F)F", "outcome": "inactive"}, {"smiles": "O=CC(F)(F)C(F)(F)C(F)(F)F", "outcome": "inactive"}, {"smiles": "O=P(O)(O)CCC(F)(F)C(F)(F)C(F)(F)C(F)(F)C(F)(F)C(F)(F)C(F)(F)C(F)(F)F", "AC50": "5.38 µM (active)"}, {"smiles": "O=C(CCCN1CCC(O)(c2ccc(Cl)cc2)CC1)c1ccc(F)cc1", "AC50": "2.98 µM (active)"}, {"smiles": "O=P(O)(O)CCC(F)(F)C(F)(F)C(F)(F)C(F)(F)C(F)(F)C(F)(F)F", "outcome": "inactive"}, {"smiles": "CN(CCO)S(=O)(=O)C(F)(F)C(F)(F)C(F)(F)C(F)(F)C(F)(F)C(F)(F)C(F)(F)C(F)(F)F", "outcome": "inactive"}, {"smiles": "COC(=O)C(F)(F)C(F)(F)C(F)(F)F", "outcome": "inactive"}, {"smiles": "O=C(F)C(F)(F)C(F)(F)C(F)(F)C(F)F", "outcome": "inactive"}, {"smiles": "CN(Cc1cnc2nc(N)nc(N)c2n1)c1ccc(C(=O)N[C@@H](CCC(=O)O)C(=O)O)cc1", "AC50": "0.0253 µM (active)"}, {"smiles": "O=C(O)CCC(F)(F)C(F)(F)C(F)(F)C(F)(F)C(F)(F)F", "outcome": "inactive"}, {"smiles": "O=C1NS(=O)(=O)c2ccccc21", "outcome": "inactive"}, {"smiles": "O=C(O)C(F)(F)OC(F)(F)C(F)(F)OC(F)(F)C(F)(F)OC(F)(F)C(F)(F)C(F)(F)C(F)(F)F", "outcome": "inactive"}, {"smiles": "O=C(C=C(O)C(F)(F)F)C(F)(F)F", "outcome": "inactive"}, {"smiles": "O=CC(F)(F)C(F)(F)C(F)(F)C(F)F", "outcome": "inactive"}, {"smiles": "NC(C(F)(F)F)C(F)(F)F", "outcome": "inactive"}, {"smiles": "O=C(F)C(F)(F)C(F)(F)C(F)(F)C(=O)F", "outcome": "inactive"}, {"smiles": "FCOC(C(F)(F)F)C(F)(F)F", "outcome": "inactive"}, {"smiles": "FC(F)=C(F)C(F)(F)C(F)(F)C(F)(F)C(F)F", "outcome": "inactive"}, {"smiles": "C=CC(F)(F)C(F)(F)C(F)(F)C(F)(F)F", "outcome": "inactive"}, {"smiles": "Nc1ccn([C@@H]2O[C@H](CO)[C@@H](O)C2O)c(=O)n1", "note": "(some centres not stated)", "AC50": "0.119 µM (active)"}]}]}
